Experimental data: PubChem BioAssay AID1671202 (University of Kansas High Throughput Screening Laboratory, 2021)
Several values for one entry are separate records, joined by “and”; a condition that tells them apart may be missing. Identical values can stand only once. Among all 190,000 compounds or so, about 6,900 (3.6%) were called active. Many of the other results were omitted from the sample, so actives are more common in it than they were. Unmarked numbers belong to inactive results. Rule as the data show it: active = inhibition above about 50%; inactive = the rest.

biological target: Huntingtin (Homo sapiens) (UniProt P42858); test: mutant huntingtin-calmodulin interaction inhibitors – biochemical, AlphaScreen, primary screen (AID 1671202); conditions: AlphaScreen His-mHTT/GST-CaM binding, luminescence; at 15 µM, active compounds read high;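 also: 0% = both proteins with DMSO and 100% = one protein alone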
Sequence (P42858 whole entry, looked up, stated change not applied): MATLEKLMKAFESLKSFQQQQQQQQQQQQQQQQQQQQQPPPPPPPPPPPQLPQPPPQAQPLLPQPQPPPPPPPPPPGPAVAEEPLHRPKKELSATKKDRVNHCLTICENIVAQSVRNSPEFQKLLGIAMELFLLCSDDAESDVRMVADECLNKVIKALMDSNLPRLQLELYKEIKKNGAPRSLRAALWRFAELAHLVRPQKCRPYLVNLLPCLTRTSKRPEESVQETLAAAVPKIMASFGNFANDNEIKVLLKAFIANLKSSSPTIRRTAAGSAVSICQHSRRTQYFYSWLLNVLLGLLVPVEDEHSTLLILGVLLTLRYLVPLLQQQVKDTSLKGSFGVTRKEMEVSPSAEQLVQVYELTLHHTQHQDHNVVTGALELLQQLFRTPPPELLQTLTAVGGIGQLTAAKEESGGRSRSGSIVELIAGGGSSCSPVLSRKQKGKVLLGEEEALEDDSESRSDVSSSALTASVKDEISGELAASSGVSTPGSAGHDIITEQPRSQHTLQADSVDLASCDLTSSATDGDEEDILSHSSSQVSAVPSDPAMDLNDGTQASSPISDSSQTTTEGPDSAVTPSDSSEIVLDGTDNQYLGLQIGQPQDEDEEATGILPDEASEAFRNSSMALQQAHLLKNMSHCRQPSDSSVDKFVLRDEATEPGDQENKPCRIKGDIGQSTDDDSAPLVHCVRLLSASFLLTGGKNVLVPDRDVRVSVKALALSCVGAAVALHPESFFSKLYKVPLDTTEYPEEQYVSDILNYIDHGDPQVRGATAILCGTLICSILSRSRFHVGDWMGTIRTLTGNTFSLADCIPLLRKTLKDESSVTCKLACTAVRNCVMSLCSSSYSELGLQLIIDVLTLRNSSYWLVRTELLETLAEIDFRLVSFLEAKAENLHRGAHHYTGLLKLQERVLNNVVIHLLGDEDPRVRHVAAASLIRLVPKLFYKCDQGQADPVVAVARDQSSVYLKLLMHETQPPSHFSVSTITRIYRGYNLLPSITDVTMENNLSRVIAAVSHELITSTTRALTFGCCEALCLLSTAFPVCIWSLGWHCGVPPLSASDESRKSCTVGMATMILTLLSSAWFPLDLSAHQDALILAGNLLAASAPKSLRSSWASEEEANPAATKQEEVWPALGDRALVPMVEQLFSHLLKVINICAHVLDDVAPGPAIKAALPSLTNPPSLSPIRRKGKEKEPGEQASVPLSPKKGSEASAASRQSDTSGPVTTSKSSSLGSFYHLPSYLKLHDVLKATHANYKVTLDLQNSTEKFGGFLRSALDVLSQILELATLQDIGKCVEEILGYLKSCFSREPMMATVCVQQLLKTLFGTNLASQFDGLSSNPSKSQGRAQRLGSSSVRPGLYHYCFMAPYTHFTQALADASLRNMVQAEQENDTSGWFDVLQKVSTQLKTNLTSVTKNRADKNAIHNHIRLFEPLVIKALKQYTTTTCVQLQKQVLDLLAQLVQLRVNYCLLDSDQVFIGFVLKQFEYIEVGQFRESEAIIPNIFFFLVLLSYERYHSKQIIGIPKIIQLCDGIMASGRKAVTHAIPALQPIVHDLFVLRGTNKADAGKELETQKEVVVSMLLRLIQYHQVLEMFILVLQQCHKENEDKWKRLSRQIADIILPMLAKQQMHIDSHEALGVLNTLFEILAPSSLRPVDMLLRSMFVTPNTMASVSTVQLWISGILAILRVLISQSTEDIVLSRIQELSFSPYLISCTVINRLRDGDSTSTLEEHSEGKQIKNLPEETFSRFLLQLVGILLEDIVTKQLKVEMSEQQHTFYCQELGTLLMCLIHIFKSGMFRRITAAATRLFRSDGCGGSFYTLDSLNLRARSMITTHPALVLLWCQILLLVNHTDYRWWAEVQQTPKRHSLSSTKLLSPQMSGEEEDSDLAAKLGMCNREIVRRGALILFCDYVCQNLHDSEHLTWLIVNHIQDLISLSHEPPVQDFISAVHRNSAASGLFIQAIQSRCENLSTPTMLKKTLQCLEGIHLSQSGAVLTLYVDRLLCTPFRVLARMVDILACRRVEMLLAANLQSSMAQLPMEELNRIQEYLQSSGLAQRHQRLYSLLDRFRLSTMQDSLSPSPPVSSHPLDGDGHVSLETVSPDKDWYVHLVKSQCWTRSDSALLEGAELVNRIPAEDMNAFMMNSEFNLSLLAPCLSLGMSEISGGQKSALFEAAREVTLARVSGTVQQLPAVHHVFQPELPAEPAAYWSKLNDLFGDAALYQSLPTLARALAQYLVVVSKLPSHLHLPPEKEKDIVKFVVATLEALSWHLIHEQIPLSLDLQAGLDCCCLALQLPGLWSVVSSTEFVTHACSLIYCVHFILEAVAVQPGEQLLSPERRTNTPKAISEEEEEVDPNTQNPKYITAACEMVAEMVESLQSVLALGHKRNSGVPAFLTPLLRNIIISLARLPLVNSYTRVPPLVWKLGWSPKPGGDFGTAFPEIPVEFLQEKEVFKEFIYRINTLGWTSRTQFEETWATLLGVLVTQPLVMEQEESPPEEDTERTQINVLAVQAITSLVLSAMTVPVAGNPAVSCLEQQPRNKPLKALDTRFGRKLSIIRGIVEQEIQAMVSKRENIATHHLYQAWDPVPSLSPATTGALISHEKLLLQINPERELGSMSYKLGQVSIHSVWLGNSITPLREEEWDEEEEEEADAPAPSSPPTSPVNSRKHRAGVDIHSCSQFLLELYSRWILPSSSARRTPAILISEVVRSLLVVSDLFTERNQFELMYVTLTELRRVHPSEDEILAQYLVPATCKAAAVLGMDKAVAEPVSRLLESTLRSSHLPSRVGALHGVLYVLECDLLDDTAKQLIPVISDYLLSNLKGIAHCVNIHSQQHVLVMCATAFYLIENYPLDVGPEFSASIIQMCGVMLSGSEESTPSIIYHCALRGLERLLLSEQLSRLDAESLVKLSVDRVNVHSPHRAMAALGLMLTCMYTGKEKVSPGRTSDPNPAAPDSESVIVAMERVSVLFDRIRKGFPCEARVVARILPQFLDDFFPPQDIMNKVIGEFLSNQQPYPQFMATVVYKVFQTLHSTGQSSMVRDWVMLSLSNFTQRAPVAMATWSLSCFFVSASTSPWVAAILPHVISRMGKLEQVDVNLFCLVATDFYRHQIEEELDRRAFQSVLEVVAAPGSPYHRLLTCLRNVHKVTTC

| Structure (SMILES) | inhibition |
| --- | --- |
| O=S(=O)(Nc1ccc(Cl)cc1F)c1c[nH]c2ncccc12 | 71.8% (active) |
| Cc1nn(-c2ccccc2)c(C)c1N1CCN(C(=O)c2cc(-c3ccccc3)n[nH]2)CC1 | 98.9% (active) |
| CC(C)C(=O)Nc1ccc(N2CCCN(C(=O)C3CC3)CC2)nc1 | -1% |
| COc1ccc(C2CC(c3ccc(C)cc3)Nc3nc(N)nn32)cc1 (configuration not stated) | 11.1% |
| COc1ccc(-c2c(C)cc3oc(=O)cc(-c4ccccc4)c3c2C)cc1OC | -2.2% |
| CCn1cc(-c2ccc(F)cc2)cc1C(=O)NC(C)c1cccnc1 (configuration not stated) | 50.5% (active) |
| Cc1cccc(OCC(=O)N2CCCC(OCc3nc(C)no3)C2)c1 (configuration not stated) | -7.37% |
| O=C1CC(c2ccc(Cl)cc2)CC2=C1C(c1ccsc1)Nc1ccccc1N2 (configuration not stated) | 4% |
| C=CCc1ccc(OCC(=O)NCCC2=CCCCC2)c(OC)c1 | -16% |
| CC1(C)c2ccccc2N(CCO)C12C=Cc1cc([N+](=O)[O-])ccc1O2 (configuration not stated) | 62% (active) |
| O=C(NCc1ccncc1)C1CC(=O)N(Cc2ccccc2F)C1 (configuration not stated) | 3.4% |
| O=C1CSC(c2cccc([N+](=O)[O-])c2)N1c1cc(Cl)ccc1O (configuration not stated) | 8% |
| COc1cccc(/C=C2\SC(=N)N(c3ccc(F)cc3)C2=O)c1 | 3% |
| O=C(c1ccco1)N1CCCC(c2nncn2-c2ccccc2)C1 (configuration not stated) | 8.27% |
| CC(=O)c1cccc(-c2ccc(CN3C(CC(C)C)C(=O)N(Cc4cn(CC5CCCCC5)nn4)CCS3(=O)=O)cc2)c1 (configuration not stated) | 22.9% |
| COc1ccc(-c2nc(-c3cccc(-c4ccnn4C)c3)no2)cc1F | -14.7% |
| COc1cc2c(cc1OC)C(COc1ccc(F)cc1)N(C(=O)c1ccccc1F)CC2 (configuration not stated) | 67% (active) |
| CC(=O)Nc1cc2nn(-c3ccc(Cl)cc3)nc2cc1C | 0.6% and -5% |
| CCc1cccc(NS(=O)(=O)c2ccccc2[N+](=O)[O-])c1 | 10.6% |
| Cc1cc(NN)nc(-c2ccccc2O)n1 | 53.5% (active) |
| CCC1CO/C(=C(\C(=C(Cl)Cl)N2CCOCC2)[N+](=O)[O-])N1 (configuration not stated) | -5% |
| O=C(CCCn1cccc1)Nc1nc(-c2ccco2)cs1 | 28.4% |
| CC(NC(=O)C1CCN(c2nccn3nc(-c4cccs4)cc23)CC1)c1ccccc1 (configuration not stated) | 59.4% (active) |

| Structure (SMILES) | inhibition |
| --- | --- |
| CCOC(=O)C(C)Oc1ccc2c(c1)OC(=Cc1ccc(OC)cc1)C2=O (configuration not stated) | -21.4% |
| CNc1nccc(N2CCC(CC(=O)N3CCN(c4ccccc4)CC3)CC2)n1 | 13.2% |
| COc1ccccc1/C=C/CN1CCN(C)CC1 | -4.8% |
| COC(=O)c1ccccc1NC(=O)N1CCc2[nH]cnc2C1c1ccncc1 (configuration not stated) | 7.22% |
| CCN(CC)c1ccc(Nc2nc(-c3sc(C)nc3C)cs2)cc1 | 96.7% (active) |
| O=C1CCC[C@@H]2C[C@@]3(C[C@@H]4CCN1[C@H]24)Nc1ccccc1NC3=NCc1ccccc1 | 11.5% |
| COc1cc(CN2CCC(O)CC2)ccc1OCc1ccccc1 | -5.7% |
| O=C(CSc1nc2[nH]ncc2c(=O)n1-c1ccccc1)NCc1cccc(Cl)c1 | 8% |
| Fc1ccc(C2CC(c3ccc(Br)cc3)Nc3ncnn32)cc1 (configuration not stated) | 7% |
| COc1cccc(N=Cc2cc(Br)ccc2O)c1 | 13% |
| Cc1ccc(C2Oc3ccccc3C3CC(c4cccs4)=NN32)o1 (configuration not stated) | 63% (active) |
| COc1cc(Cl)ccc1C(=O)N1CCC(c2nc(CCNC(C)=O)cs2)CC1 | 5.03% |
| c1ccc2c(c1)CC1(CCCCC1)N=C2N1CCOCC1 | -5.33% |
| CCOc1cccc(-c2cc(C(=O)NCCN3CCOCC3)c3ccccc3n2)c1 | 11.4% |
| Cc1cccc(C(=O)NCCC2CCN(C(=O)Nc3cccc(Cl)c3)CC2)c1 | -18.9% |
| COc1ccc(CCNC(=S)NC2Cc3ccccc3C2)cc1OC | 6.9% |
| c1ccc(-c2nnc(N3CCOCC3)c3ccccc23)cc1 | -4.1% |
| Oc1ccc(Nc2nc(-c3ccc(Cl)cc3Cl)nc3ccccc23)cc1 | 37.4% |
| Cc1ccc(Cl)cc1N1CCN(C(=O)Cn2nc(C(F)(F)F)c(Br)c2C)CC1 | -5% |
| O=C(/C=C/c1ccc(Cl)cc1)Nc1cc2ccccc2oc1=O | 0% |
| O=C(O)c1ccccc1-c1ccccc1C(=O)Nc1cccc2cccnc12 | 8.7% |
| COc1cc2c(cc1OC)C(COc1cc(C)cc(C)c1)N(C(=O)CC1CCCCC1)CC2 (configuration not stated) | 32% |
| C=CCNCCCOc1ccc(Br)cc1C | 0.1% |

| Structure (SMILES) | inhibition |
| --- | --- |
| COc1ccc(SC[C@H](Cc2ccccc2)N2CCN(CCc3ccccc3)CCC2=O)cc1 | 92.2% (active) |
| Cc1ccc2nc(NCc3ccccc3)c(C=Nc3ccccc3)c(=O)n2c1 | 6% |
| CC(=O)c1ccc(NC(=O)c2ccc(CN(c3ccc(C)c(C)c3)S(C)(=O)=O)cc2)cc1 | 3.8% |
| N#Cc1ccc(C(=O)N2CCCC2c2nc(-c3cccc(C(F)(F)F)c3)no2)cc1 (configuration not stated) | 2.8% |
| CC1(C)CC(=O)C2=C(C1)NC1=C(C(=O)c3ccccc31)C2c1ccc(OCc2ccccc2)cc1 (configuration not stated) | 100% (active) |
| Cc1cccc(-n2nc3c(c2NC(=O)c2cccc(Cl)c2)CS(=O)(=O)C3)c1C | 16% |
| O=C(NCc1ccccn1)C1CC(=O)N(CCc2c[nH]c3ccc(F)cc23)C1 (configuration not stated) | 46.9% |
| O=C(c1cccs1)N1CCN(C2=NN=C(c3ccccc3)CS2)CC1 | 86.5% (active) |
| CNC(=O)N1CCc2nc3cc(-c4ccc(OC)cc4)[nH]n3c(=O)c2C1 | 9.34% |
| OCCCc1nc2n(n1)C(c1ccco1)C=C(c1ccc(Br)cc1)N2 (configuration not stated) | 34% |
| COc1ccc(OC)c(C2C3=C(CC(C)(C)CC3=O)Nc3ccccc3N2C(C)=O)c1 (configuration not stated) | 8.9% |
| Cc1cccc2nnc(N3CCC(C(=O)Nc4ccc(Cl)cc4)CC3)n12 | 3.32% |
| Brc1ccc(Nc2nc(-c3ccc4c(c3)OCO4)cs2)nc1 | -1.1% |
| N#C/C(=C\c1ccc(F)cc1)c1nc(-c2ccc([N+](=O)[O-])cc2)cs1 | 1.8% |
| Cc1cc(OC(=O)C=Cc2ccccc2)c([N+](=O)[O-])c(=O)[nH]1 | 7.1% |
| Cc1ccc(C)c(N2CCN(C(=O)c3cc4ccncc4n3C)CC2)c1 | 48.1% |
| C=CCOC(=O)C1=C(C)NC2=C(C(=O)CC(C)(C)C2)C1c1ccc(OCC)c(OC)c1 (configuration not stated) | -6.9% |
| Cc1ccc2c(c1)CCN1C(=O)CN(S(=O)(=O)c3cccc(Cl)c3C)CC21 (configuration not stated) | 61.2% (active) |
| CN1CCC(NC(=O)C2CCN(c3nc4ccc(-c5ccsc5)nc4s3)CC2)CC1 | 70.8% (active) |
| Cc1cc(C2CCCN2C(=O)c2ccn(C)n2)no1 (configuration not stated) | -4.24% |
| CC1(C)CC(=O)c2sc(NC(=O)C(C)(C)Oc3ccc(Cl)cc3)nc2C1 | -1% |
| O=C(CSCc1ccccc1Cl)NC1CCCCC1 | -5.4% |
| COc1ccccc1N1CCN(C(=O)c2cn3ccc(C)cc3n2)CC1 | 0.9% |

| Structure (SMILES) | inhibition |
| --- | --- |
| O=[N+]([O-])c1ccc(CN2CC(N3CC=CC3)CS2(=O)=O)cc1 (configuration not stated) | -3% |
| COc1cc(/C=C(\C#N)c2nc3ccccc3[nH]2)ccc1OCC#N | 12% |
| COc1cccc(CC(=O)Nc2cccn3c(C)nnc23)c1 | -2.3% |
| C(=C\c1ccccc1)/CN1CCN(CC2CCCCC2)CC1 | 3.7% |
| O=C(CSc1nnc(NC(=O)c2ccccc2F)s1)Nc1ccc(Br)cc1 | 1.2% |
| Cc1cccc(N=C/C=C/c2ccc([N+](=O)[O-])cc2)c1 | 72% (active) |
| O=C1C(Nc2ccc(Br)cc2)=CC(=NS(=O)(=O)c2cccs2)c2ccccc21 | 80% (active) |
| O=C(c1ccc(F)c(F)c1)N1CCc2[nH]cnc2C1c1ccccc1 (configuration not stated) | 17.4% |
| CCNc1nccc(N2CCC(CC(=O)NCc3cccc(Cl)c3)CC2)n1 | 7.56% |
| COc1cc(OC)c2ccc(=O)oc2c1C(CCN1CCN(c2ccccc2)CC1)c1ccc2c(c1)OCO2 (configuration not stated) | 73.2% (active) |
| COc1ccc(-c2nc(COc3cc(C)ccc3F)no2)cc1 | -32.4% |
| O=C(Nc1ccc(Cl)cc1)c1ccc2nc3ccccc3nc2c1 | 13.5% |
| O=C(Nc1ccc(N2CCN(c3ccccc3)C2=O)nc1)c1ccc(F)cc1 | 1.4% |
| COc1ccccc1OCC(=O)Nc1c2c(nn1-c1ccc(F)cc1)CS(=O)(=O)C2 | -5.8% |
| O=C(Cc1cccnc1)N1CCCC(c2nc(-c3ccccc3)n[nH]2)C1 (configuration not stated) | -0.1% |
| Cn1c(C2CCN(C(=O)Cc3ccccc3)C2)nc2ccncc21 (configuration not stated) | -1.65% |
| Cc1nc2sccn2c1-c1csc(Nc2ncccn2)n1 | 3% |
| O=S1(=O)c2ccccc2S(=O)(=O)N1c1cc(F)ccc1F | 6% |
| COc1ccccc1C(=O)Nc1nc2n(n1)C(c1ccccc1)C=C(c1ccc(Cl)cc1)N2 (configuration not stated) | 51% (active) |
| COc1ccc(OC)c(CN2CCc3nc(N4CCOCC4)ncc3C2)c1 | 13.8% |
| O=S1(=O)c2cccc3cccc(c23)N1Cc1cccc(F)c1 | -24.4% |
| COc1ccc(C)cc1NC(=O)C1CN(C(=O)c2ccncc2)CC12CCCCC2 (configuration not stated) | 41.7% |
| Cc1cc(C(=O)N2CC(C(=O)Nc3cccc(NS(C)(=O)=O)c3)C2)no1 | -19.8% |
